According to PubChem BioAssay (NCI):
The panel holds about 79,000 compounds, 15% with a hit somewhere; the sample as a whole holds those more often. No stated cut-off is given here; in the data, active means growth inhibition above about 70%; inactive means the rest.

How the values were obtained:
[1] = NCI Yeast Anticancer Drug Screen. Data for the rad50 strain (AID 155);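 further: 0% = growth of vehicle-only cultures of the same strain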; conditions: S. cerevisiae rad50 strain growth inhibition; at 50.0 µM; hits give high values
Method in brief: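 A DNA repair-deficient yeast mutant serves as the test organism; compound-induced growth inhibition is calculated against vehicle-treated cells.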

[2] = NCI Yeast Anticancer Drug Screen. Data for the mec2-1 strain (AID 157); conditions: S. cerevisiae mec2-1 strain, at 50.0 µM, hits give high values
Method in brief: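 Using mec2-1 yeast: add compound, measure growth, express inhibition versus vehicle-treated cultures.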

[3] = NCI Yeast Anticancer Drug Screen. Data for the sgs1 mgt1 strain (AID 161);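 further: 0% = growth of cultures given vehicle only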; conditions: S. cerevisiae sgs1 mgt1 strain, at 50.0 µM, hits give high values
Method in brief: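 Yeast cells carrying a defined DNA-repair defect were exposed to test compounds. Growth inhibition was measured relative to vehicle-treated controls.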

[4] = NCI Yeast Anticancer Drug Screen. Data for the cln2 rad14 strain (AID 165);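 further: 0% = growth equal to vehicle treated cultures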; conditions: S. cerevisiae cln2 rad14 strain, at 50.0 µM, hits give high values
Method in brief: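 Yeast strain cln2 rad14, bearing defects in cell cycle control and DNA repair, serves as the test system; values reflect growth inhibition compared with vehicle.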

[5] = NCI Yeast Anticancer Drug Screen. Data for the bub3 strain (AID 167); conditions: S. cerevisiae bub3 mutant strain, at 50.0 µM, hits give high values
Method in brief: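 Inhibition values come from growth of compound-treated mutant yeast normalised to vehicle-treated controls.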

[6] = NCI Yeast Anticancer Drug Screen. Data for the mlh1 rad18 strain (AID 175); conditions: S. cerevisiae mlh1 rad18 strain growth inhibition; at 50.0 µM; hits give high values
Method in brief: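 Steps: expose repair-defective yeast to compound; measure growth; express inhibition against vehicle-treated controls.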

Measured: growth inhibition

Cc1cccc(C(C#N)c2ccc(N)cc2)c1 (stereo unspecified)
inactive: [1] -35.2% | [2] -61% | [3] -4.65% | [4] 11.7% | [5] -46% | [6] -18.4%

CCOC(=O)C(=CC(CC)CC)C(=O)OCC
inactive: [1] 8.7% | [2] -18.4% | [3] -10.2% | [4] -4.1% | [5] -16.2% | [6] -0.85%

COc1ccc(C(Cc2cc(OC)c(OC)cc2Br)NC=O)cc1OC (stereo unspecified)
inactive: [1] 0.3% | [2] 7.35% | [3] -7.55% | [4] -3.15% | [5] 5% | [6] 31.4%

O=C1CC2(CCCCC2)C(=O)N1c1cc([N+](=O)[O-])ccn1
inactive: [1] 25.4% | [2] 14.7% | [3] 0.8% | [4] 17.6% | [5] 10% | [6] 19.8%

Clc1ccc(OCCBr)cc1
inactive: [1] 39.2% | [2] 27.9% | [3] 29.4% | [4] 19.9% | [5] 3.8% | [6] 25.6%

COc1ccc(C(CCl)(CCl)c2ccc(OC)cc2)cc1
inactive: [1] 11.8% | [2] -40% | [3] 4.35% | [4] 15.3% | [5] 31.6% | [6] -9.9%

Cc1ccc(NC2=CC(=O)c3ccccc3C2=O)cc1
inactive: [1] 22.4% | [2] 6.45% | [3] 17.8% | [4] -26.9% | [5] 13.8% | [6] 9.45%

Brc1ccc(/C(=N/Nc2ccccc2)Oc2ccccc2)cc1
inactive: [1] 17.6% | [2] 1.8% | [3] 16.1% | [4] 25.3% | [5] 14.8% | [6] 19.6%

CC(=O)CC(=O)NN(C)C
inactive: [1] -4.8% | [2] -32.4% | [3] -28.9% | [4] 8.5% | [5] -36.4% | [6] 9.85%

COC1OC(CN)C(O)C(O)C1O (stereo unspecified)
inactive: [1] 0.15% | [2] 12.1% | [3] 2.35% | [4] 28.2% | [5] 5.7% | [6] 43.2%

NC(=O)CCCc1ccc2oc3ccccc3c2c1
inactive: [1] 13.4% | [2] -4.05% | [3] 9.05% | [4] 6.55% | [5] 22.8% | [6] 35.4%

CCn1c2ccc(N=C=O)cc2c2c3[nH]c(=O)c4cccn4c3ccc21
inactive: [1] -30.9% | [2] 10.2% | [3] -9.4% | [4] 0.55% | [5] -1.8% | [6] 1.25%

CCC(C(=O)O)(C(C)C)C(C)C
inactive: [1] 5.8% | [2] 30.9% | [3] 12.9% | [4] 12.4% | [5] -0.05% | [6] 8.1%

COc1ccc(NC(=O)CC(=O)N2N=C(N(CCC#N)c3ccc(Cl)cc3)CC2c2ccccc2)cc1 (stereo unspecified)
inactive: [1] 16.5% | [2] -17% | [3] -1.55% | [4] 7.5% | [5] 2.05% | [6] -6.05%

Nc1ccc2cccc(N)c2n1
inactive: [1] 34.5% | [2] 12.2% | [3] 8.85% | [4] 5.9% | [5] -5.65% | [6] -0.55%

CCOC(=O)C(=[N+]=[N-])C(=O)c1ccc(OS(C)(=O)=O)c(OS(C)(=O)=O)c1
inactive: [1] 7.8% | [2] -1.05% | [3] 13% | [4] 22.3% | [5] -0.2% | [6] 11.9%

CCOC(=O)/N=c1/nc(N(C)C)ss1
inactive: [1] -18.9% | [2] -29.6% | [3] 4.15% | [4] -19.6% | [5] -9.4% | [6] -5.05%

COc1cc([N+](=O)[O-])c2nccc(C)c2c1
inactive: [1] 13.1% | [2] 6.1% | [3] -0.6% | [4] -5.05% | [5] -5.1% | [6] 18.6%

CO[C@@]12CC(=O)/C(=C(O)\C=C\c3ccccc3)C(=O)[C@]1(OC)Cc1ccccc1O2
inactive: [1] 35.1% | [2] 31.9% | [3] 33.6% | [4] 18.6% | [5] 34.2% | [6] 24.6%

COc1ccc(C2OCC(c3ccccc3)O2)cc1 (stereo unspecified)
inactive: [1] -13.4% | [2] -7.65% | [3] -18.5% | [4] -37% | [5] 3.15% | [6] -29.1%

CCOC(=S)SCc1cc(C(C)(C)C)c(O)c(C(C)(C)C)c1
inactive: [1] 2.7% | [2] 14.4% | [3] 20.2% | [4] -20.2% | [5] 1.15% | [6] 1.8%
